Experimental findings from paper PMC7862700, “An all-to-all approach to the identification of sequence-specific readers for epigenetic DNA modifications on cytosine” are described below.

Test in all cases: DAPPL (digital affinity profiling via proximity ligation, sequencing); 10 mM Tris-HCl pH 7.5, 50 mM NaCl, 1 mM DTT, 4% glycerol, room temperature, 30 min; GST-TFs on glutathione beads, 16-mer random dsDNA library, 0.1% formaldehyde crosslink after washing; high values mean tight binding
In assay [1] the target is T1, FEV (Homo sapiens, UniProt Q99581 1-238).
T1 sequence: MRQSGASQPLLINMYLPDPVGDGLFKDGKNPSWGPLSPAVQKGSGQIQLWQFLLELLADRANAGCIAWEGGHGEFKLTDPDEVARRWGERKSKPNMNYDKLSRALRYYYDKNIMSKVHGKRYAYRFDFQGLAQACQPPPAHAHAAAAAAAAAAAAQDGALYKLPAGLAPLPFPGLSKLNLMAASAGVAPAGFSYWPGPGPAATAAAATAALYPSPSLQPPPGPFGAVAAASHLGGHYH
To be noted: protein: recombinant; tags: N-terminal GST; dsDNA, one strand shown. In outline: (§1)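 GST fusions of human transcription factors were expressed in yeast and captured with glutathione beads. Once given DNA barcodes and pooled alongside a tag-only sample, they were incubated for 30 min at room temperature with 200 nmole of a random double-stranded 16-mer DNA library in Tris/NaCl/DTT/glycerol buffer, then washed, crosslinked (0.1% formaldehyde), proximity-ligated, PCR-amplified and sequenced on an Illumina NextSeq500. The binding signal of each hexamer is its read frequency for a factor divided by its frequency for the tag-only sample.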

The target of assay [2] is ETV5 (Homo sapiens, UniProt P41161 1-510). Conditions: protein: recombinant; tags: N-terminal GST; dsDNA, one strand shown. The gist of the method: as §1
Assay [3] addresses HSF1 (Homo sapiens, UniProt Q00613 1-529). Conditions: protein: recombinant; tags: N-terminal GST; chain copies: 3; dsDNA, one strand shown. The gist of the method: as §1
Assay [4] has as its target T2, SPIC (Homo sapiens, UniProt Q8N5J4 1-248).
T2 sequence: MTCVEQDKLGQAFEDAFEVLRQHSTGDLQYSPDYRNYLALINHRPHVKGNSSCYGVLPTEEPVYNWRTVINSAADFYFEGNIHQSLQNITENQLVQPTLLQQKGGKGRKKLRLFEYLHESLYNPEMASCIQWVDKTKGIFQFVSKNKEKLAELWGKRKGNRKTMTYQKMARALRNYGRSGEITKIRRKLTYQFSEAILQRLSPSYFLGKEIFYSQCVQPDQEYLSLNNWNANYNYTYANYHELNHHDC
Conditions: protein: recombinant; tags: N-terminal GST; dsDNA, one strand shown. The gist of the method:
as §1

Assay [5] has as its target ELF4 (Homo sapiens, UniProt Q99607 1-663). To be noted: protein: recombinant; tags: N-terminal GST; dsDNA, one strand shown. The gist of the method:
as §1

The target of assay [6] is T3, ELK4 (Homo sapiens, UniProt P28324-2 1-405).
T3 sequence: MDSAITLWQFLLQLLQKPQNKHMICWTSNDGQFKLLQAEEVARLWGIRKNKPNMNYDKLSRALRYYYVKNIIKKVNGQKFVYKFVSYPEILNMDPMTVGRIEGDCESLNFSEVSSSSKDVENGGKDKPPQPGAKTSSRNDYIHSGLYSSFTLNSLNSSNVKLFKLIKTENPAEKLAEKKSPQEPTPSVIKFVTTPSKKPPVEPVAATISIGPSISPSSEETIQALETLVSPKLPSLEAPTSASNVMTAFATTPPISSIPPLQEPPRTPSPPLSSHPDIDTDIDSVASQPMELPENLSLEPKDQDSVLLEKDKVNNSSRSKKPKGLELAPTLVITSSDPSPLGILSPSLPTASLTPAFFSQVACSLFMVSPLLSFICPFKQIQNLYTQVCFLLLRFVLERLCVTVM
To be noted: protein: recombinant; tags: N-terminal GST; dsDNA, one strand shown. The gist of the method: as §1

In assay [7] the target is T4, ETV2 (Homo sapiens, UniProt O00321 1-342).
T4 sequence: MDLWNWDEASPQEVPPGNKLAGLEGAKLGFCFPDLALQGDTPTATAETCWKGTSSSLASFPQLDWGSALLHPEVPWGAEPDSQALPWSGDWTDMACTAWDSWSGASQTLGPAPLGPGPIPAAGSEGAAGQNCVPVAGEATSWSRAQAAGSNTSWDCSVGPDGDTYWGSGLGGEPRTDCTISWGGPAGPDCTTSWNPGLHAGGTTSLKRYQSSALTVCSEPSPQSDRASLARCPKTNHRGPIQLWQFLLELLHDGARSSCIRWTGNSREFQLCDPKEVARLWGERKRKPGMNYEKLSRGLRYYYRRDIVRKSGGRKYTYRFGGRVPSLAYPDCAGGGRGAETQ
Conditions: protein: recombinant; tags: N-terminal GST; dsDNA, one strand shown. In outline: as §1

Assay [8] addresses T5, ELF3 (Homo sapiens, UniProt P78545 1-371).
T5 sequence: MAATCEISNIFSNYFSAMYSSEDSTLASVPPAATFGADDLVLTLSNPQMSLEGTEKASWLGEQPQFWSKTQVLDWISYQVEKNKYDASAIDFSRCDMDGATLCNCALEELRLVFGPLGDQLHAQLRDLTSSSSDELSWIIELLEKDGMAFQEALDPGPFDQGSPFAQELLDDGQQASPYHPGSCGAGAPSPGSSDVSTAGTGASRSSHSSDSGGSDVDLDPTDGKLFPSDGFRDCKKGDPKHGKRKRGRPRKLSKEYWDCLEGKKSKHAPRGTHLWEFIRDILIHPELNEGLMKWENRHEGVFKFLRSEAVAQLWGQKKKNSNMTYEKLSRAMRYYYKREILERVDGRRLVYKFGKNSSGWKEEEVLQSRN
To be noted: protein: recombinant; tags: N-terminal GST; dsDNA, one strand shown. In outline: as §1

In assay [9] the target is CRX (Homo sapiens, UniProt O43186 1-299). Conditions: protein: recombinant; tags: N-terminal GST; dsDNA, one strand shown. The gist of the method:
as §1

Assay [10] addresses ETV1 (Homo sapiens, UniProt P50549 1-477). To be noted: protein: recombinant; tags: N-terminal GST; dsDNA, one strand shown. The gist of the method: as §1

HSF1, sequence (Q00613 whole entry): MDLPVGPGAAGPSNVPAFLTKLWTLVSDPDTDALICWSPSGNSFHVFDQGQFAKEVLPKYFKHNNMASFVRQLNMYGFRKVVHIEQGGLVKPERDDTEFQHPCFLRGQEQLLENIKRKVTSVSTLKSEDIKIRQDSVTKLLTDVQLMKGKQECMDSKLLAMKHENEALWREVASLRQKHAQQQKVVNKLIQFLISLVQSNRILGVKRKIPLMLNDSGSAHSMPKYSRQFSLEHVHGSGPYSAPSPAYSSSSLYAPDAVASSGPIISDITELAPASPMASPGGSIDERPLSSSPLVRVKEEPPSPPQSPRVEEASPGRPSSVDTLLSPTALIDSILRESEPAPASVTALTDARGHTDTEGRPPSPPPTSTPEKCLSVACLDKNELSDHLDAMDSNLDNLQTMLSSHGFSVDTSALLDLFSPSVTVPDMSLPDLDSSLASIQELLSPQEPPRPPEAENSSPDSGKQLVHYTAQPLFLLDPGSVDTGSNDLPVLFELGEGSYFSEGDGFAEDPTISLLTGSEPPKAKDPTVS
ELF4, sequence (Q99607 whole entry): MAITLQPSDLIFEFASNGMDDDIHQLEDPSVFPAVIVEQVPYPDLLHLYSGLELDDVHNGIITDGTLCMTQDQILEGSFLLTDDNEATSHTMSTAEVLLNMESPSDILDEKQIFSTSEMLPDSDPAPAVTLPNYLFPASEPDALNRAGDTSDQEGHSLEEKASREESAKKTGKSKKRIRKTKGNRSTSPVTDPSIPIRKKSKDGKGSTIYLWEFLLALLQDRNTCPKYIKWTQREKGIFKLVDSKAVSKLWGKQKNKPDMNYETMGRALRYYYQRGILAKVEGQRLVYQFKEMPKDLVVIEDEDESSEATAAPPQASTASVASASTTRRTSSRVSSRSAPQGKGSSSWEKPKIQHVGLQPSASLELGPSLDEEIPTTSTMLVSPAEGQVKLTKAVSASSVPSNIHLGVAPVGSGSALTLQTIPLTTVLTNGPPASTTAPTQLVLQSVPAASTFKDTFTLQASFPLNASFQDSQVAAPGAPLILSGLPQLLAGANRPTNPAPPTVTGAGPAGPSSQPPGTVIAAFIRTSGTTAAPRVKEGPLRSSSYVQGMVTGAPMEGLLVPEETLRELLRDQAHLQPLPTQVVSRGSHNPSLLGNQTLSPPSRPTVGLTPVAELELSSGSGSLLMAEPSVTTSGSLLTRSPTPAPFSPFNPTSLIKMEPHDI
ETV5, sequence (P41161 whole entry): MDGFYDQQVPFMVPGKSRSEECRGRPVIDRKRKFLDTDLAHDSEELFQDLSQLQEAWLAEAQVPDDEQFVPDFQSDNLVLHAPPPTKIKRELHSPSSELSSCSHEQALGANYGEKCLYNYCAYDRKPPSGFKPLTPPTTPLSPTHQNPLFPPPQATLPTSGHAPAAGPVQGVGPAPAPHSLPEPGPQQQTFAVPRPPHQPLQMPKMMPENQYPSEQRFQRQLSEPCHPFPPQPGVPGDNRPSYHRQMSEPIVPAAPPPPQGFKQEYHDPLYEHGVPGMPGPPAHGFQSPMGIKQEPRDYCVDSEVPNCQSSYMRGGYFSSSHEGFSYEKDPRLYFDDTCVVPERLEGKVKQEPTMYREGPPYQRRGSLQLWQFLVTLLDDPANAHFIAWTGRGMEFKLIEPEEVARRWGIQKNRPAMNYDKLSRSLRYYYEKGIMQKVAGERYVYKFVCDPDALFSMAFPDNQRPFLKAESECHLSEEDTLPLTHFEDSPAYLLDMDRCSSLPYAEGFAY
CRX, sequence (O43186 whole entry): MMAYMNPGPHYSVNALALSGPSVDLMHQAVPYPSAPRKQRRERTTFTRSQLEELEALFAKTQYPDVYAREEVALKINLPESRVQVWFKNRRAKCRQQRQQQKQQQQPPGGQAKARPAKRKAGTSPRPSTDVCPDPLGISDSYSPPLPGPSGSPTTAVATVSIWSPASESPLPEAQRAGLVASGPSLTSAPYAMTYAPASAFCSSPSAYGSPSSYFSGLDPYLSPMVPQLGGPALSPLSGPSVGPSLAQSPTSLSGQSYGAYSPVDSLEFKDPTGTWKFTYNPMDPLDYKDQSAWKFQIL
ETV1, sequence (P50549 whole entry): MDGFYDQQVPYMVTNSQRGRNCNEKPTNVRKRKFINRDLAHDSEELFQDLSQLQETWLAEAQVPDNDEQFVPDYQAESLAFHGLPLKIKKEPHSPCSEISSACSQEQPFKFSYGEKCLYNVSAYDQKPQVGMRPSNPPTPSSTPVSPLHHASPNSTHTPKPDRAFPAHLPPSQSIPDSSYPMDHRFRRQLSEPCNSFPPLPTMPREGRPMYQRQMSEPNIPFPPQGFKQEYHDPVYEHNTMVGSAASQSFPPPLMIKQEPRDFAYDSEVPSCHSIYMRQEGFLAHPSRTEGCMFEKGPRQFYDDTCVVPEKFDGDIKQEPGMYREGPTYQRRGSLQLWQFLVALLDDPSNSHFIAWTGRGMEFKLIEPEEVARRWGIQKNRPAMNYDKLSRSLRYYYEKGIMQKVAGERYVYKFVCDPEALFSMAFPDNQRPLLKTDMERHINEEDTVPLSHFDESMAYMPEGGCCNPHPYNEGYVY

Consider ATGAAC, for which the binding signal in [1] was 1.26 fold enrichment (6-mer frequency, TF over GST control); in [2] it was 1.29 fold enrichment (6-mer frequency, TF over GST control); in assay [3], 1.21 fold enrichment (6-mer frequency, TF over GST control); in [4] it was 1.39 fold enrichment (6-mer frequency, TF over GST control); in assay [5], 1.36 fold enrichment (6-mer frequency, TF over GST control); in [6], 1.31 fold enrichment (6-mer frequency, TF over GST control). The binding signal was 1.11 fold enrichment (6-mer frequency, TF over GST control) in assay [7]; 1.38 fold enrichment (6-mer frequency, TF over GST control) in [8]; 1.13 fold enrichment (6-mer frequency, TF over GST control) in [9]; 1.38 fold enrichment (6-mer frequency, TF over GST control) in [10].
For the sequence TTCTCG, the binding signal was 1.35 fold enrichment (6-mer frequency, TF over GST control) in assay [1]; 1.29 fold enrichment (6-mer frequency, TF over GST control) in [2]; 4.96 fold enrichment (6-mer frequency, TF over GST control) in assay [3]; 1.32 fold enrichment (6-mer frequency, TF over GST control) in assay [4]; 1.51 fold enrichment (6-mer frequency, TF over GST control) in assay [5]; 1.5 fold enrichment (6-mer frequency, TF over GST control) in assay [6]. The binding signal in assay [7] is 1.4 fold enrichment (6-mer frequency, TF over GST control); in [8], 1.57 fold enrichment (6-mer frequency, TF over GST control); in [9] it was 2.17 fold enrichment (6-mer frequency, TF over GST control); in assay [10], 1.29 fold enrichment (6-mer frequency, TF over GST control).
For ATATCA, the binding signal is 1.1 fold enrichment (6-mer frequency, TF over GST control) in assay [1]; 1.19 fold enrichment (6-mer frequency, TF over GST control) in assay [2]; 1.04 fold enrichment (6-mer frequency, TF over GST control) in assay [3]; 1.21 fold enrichment (6-mer frequency, TF over GST control) in [4]; 1.19 fold enrichment (6-mer frequency, TF over GST control) in [5]; 1.16 fold enrichment (6-mer frequency, TF over GST control) in assay [6]. The binding signal in assay [7] was 1.29 fold enrichment (6-mer frequency, TF over GST control); in assay [8] it was 1.08 fold enrichment (6-mer frequency, TF over GST control); in assay [9], 1.13 fold enrichment (6-mer frequency, TF over GST control); in [10] it was 1.14 fold enrichment (6-mer frequency, TF over GST control).
On to ACCGAT, for which the binding signal is 1.06 fold enrichment (6-mer frequency, TF over GST control) in assay [1]; 1.08 fold enrichment (6-mer frequency, TF over GST control) in [2]; 1.14 fold enrichment (6-mer frequency, TF over GST control) in assay [3]; 1.33 fold enrichment (6-mer frequency, TF over GST control) in assay [4]; 1.24 fold enrichment (6-mer frequency, TF over GST control) in assay [5]; 1.15 fold enrichment (6-mer frequency, TF over GST control) in assay [6]. Further, the binding signal is 1.19 fold enrichment (6-mer frequency, TF over GST control) in assay [7]; 1.22 fold enrichment (6-mer frequency, TF over GST control) in assay [8]; 1.24 fold enrichment (6-mer frequency, TF over GST control) in [9]; 1.12 fold enrichment (6-mer frequency, TF over GST control) in [10].
Turning to TCTTAC, the binding signal in assay [1] was 1.23 fold enrichment (6-mer frequency, TF over GST control); in [2], 1.28 fold enrichment (6-mer frequency, TF over GST control); in [3] it was 1.23 fold enrichment (6-mer frequency, TF over GST control); in assay [4], 1.29 fold enrichment (6-mer frequency, TF over GST control); in assay [5], 1.27 fold enrichment (6-mer frequency, TF over GST control); in assay [6] it was 1.34 fold enrichment (6-mer frequency, TF over GST control). The binding signal was 1.39 fold enrichment (6-mer frequency, TF over GST control) in [7]; 1.13 fold enrichment (6-mer frequency, TF over GST control) in assay [8]; 1.7 fold enrichment (6-mer frequency, TF over GST control) in assay [9]; 1.32 fold enrichment (6-mer frequency, TF over GST control) in assay [10].
Turning to CCGATT, the binding signal in assay [1] was 1.37 fold enrichment (6-mer frequency, TF over GST control); in assay [2], 1.34 fold enrichment (6-mer frequency, TF over GST control); in assay [3] it was 1.94 fold enrichment (6-mer frequency, TF over GST control); in assay [4], 1.18 fold enrichment (6-mer frequency, TF over GST control); in [5] it was 1.41 fold enrichment (6-mer frequency, TF over GST control); in [6], 1.37 fold enrichment (6-mer frequency, TF over GST control). Moreover, the binding signal was 1.27 fold enrichment (6-mer frequency, TF over GST control) in assay [7]; 1.17 fold enrichment (6-mer frequency, TF over GST control) in [8]; 2.69 fold enrichment (6-mer frequency, TF over GST control) in assay [9]; 1.35 fold enrichment (6-mer frequency, TF over GST control) in [10].
As for TTCACT, the binding signal in [1] is 1.4 fold enrichment (6-mer frequency, TF over GST control); in [2] it was 1.31 fold enrichment (6-mer frequency, TF over GST control); in assay [3] it was 1.13 fold enrichment (6-mer frequency, TF over GST control); in [4], 1.16 fold enrichment (6-mer frequency, TF over GST control); in assay [5], 1.34 fold enrichment (6-mer frequency, TF over GST control); in [6] it was 1.42 fold enrichment (6-mer frequency, TF over GST control). Also, the binding signal in assay [7] is 1.39 fold enrichment (6-mer frequency, TF over GST control); in [8], 1.2 fold enrichment (6-mer frequency, TF over GST control); in assay [9], 1.1 fold enrichment (6-mer frequency, TF over GST control); in assay [10], 1.33 fold enrichment (6-mer frequency, TF over GST control).
